Hits are enriched below; roughly 0.4% of the tested compounds scored in any of these assays.
EPAC1 antagonist: antagonists of human EPAC1 | AID 720709 | Potency, µM (series often up to 115 µM), for the others: at the top dose activity change, negative = inhibition, usual class: inhibitors | EPAC1 GEF assay, Rap1b-BODIPY-GDP exchange fluorescence | O95398 | 360,000 tested, 0.14% active;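 note: plate controls were vehicle for no effect and positive control for full effect; nearly all actives have a fitted effect of over 50% in size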
EPAC2 antag: antagonists of human EPAC2 | 360,000 tested, 0.18% active | EPAC2 GEF exchange of Rap1B-BODIPY-GDP, fluorescence | Q8WZA2 | Potency, µM (top dose mostly 114 µM), without a hit: top-dose activity, negative = inhibition, most hits filed as inhibitors | AID 720708; note: % is set by controls: 0 for no effect and ±100 for the full control effect; nearly all actives have a fitted effect of over 45% in size
EPAC2 ag: EPAC2 (human) agonism | EPAC2 activation, biochemical qHTS; response scale: 100% = 6.5 mM cAMP response | 360,000 tested, 0.079% active | Potency, µM (doses to about 154 µM), inactives show at the top dose activation, actives largely listed as activators | Q8WZA2; note: nearly all actives have a fitted effect of over 50% in size
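In this primary screen, activation is scored as increased exchange of BODIPY-GDP from Rap1B by 100 nM EPAC2, with 50 uM GDP as competitor. Signal is normalized to the 6.5 mM cAMP agonist control.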
RGS4 inh: blocks human RGS4-accelerated GTP hydrolysis; P49798; AID 504845; Transcreener GDP fluorescence polarization, RGS4-accelerated GTP hydrolysis; Potency, µM (doses to about 114 µM), without a hit: top-dose activity change, negative = inhibition, most hits filed as inhibitors; 390,000 tested, 0.039% active; note: % is set by controls: 0 for no effect and ±100 for the full control effect; nearly all actives have a fitted effect of over 75% in size
Target sequence (P49798 whole entry, looked up): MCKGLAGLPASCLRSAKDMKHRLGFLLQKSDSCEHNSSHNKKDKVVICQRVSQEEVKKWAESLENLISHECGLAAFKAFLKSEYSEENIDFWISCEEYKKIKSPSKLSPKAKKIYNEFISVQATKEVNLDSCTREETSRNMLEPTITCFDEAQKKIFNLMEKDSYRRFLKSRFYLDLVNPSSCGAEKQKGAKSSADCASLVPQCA
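MLSMR compounds (23 nl, pin-transferred) preincubated 10 min at room temperature with a 500nM (2x) first reagent, then RGS4 at 900nM (2x) plus Transcreener GDP mix added; fluorescence polarization (620/688 nm) read before and after 90 min at 30 °C.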
EPAC1 ag: agonists of human EPAC1; EPAC1 agonist qHTS, biochemical assay; response scale: 100% = response to 6.5 mM cAMP; AID 720707; Potency, µM (top dose mostly 154 µM), inactives show at the top dose activation, hits mostly activators; 360,000 tested, 0.073% active; O95398; note: nearly all actives have a fitted effect of over 60% in size
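Fluorescent GDP-exchange assay: 100 nM EPAC1 with 250 nM Rap1B preloaded with BODIPY-GDP and 50 uM GDP; compounds tested as concentration series, 5 min at room temperature, then read every 5 min for 30 min (ex 480/em 540 nm); normalized to 6.5 mM cAMP.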
ERG Ets-DNA blk: ERG Ets/DNA interaction inhibition | AID 624246 | 370,000 tested, 0.028% active | P11308 | Potency, µM (doses to about 76.9 µM), inactives show at the top dose FP activity, negative = inhibition, hits mostly inhibitors | fluorescence polarization, His-ERG Ets domain / labelled DNA; active = well fitted inhibition curve with a large enough effect in the polarisation, with a control signal flat; inconclusive = small, poorly fitted or top-dose-only effect, or effect the other way, or a change in a side signal; inactive = no such curve, though single readings can be large or run the other way; the % refers to the polarisation;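 note: polarization taken with two DNA probes labelled with fluorescein and Texas red; % of control where 0% means no effect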
Target sequence (P11308 whole entry, looked up, the tested form may be a part): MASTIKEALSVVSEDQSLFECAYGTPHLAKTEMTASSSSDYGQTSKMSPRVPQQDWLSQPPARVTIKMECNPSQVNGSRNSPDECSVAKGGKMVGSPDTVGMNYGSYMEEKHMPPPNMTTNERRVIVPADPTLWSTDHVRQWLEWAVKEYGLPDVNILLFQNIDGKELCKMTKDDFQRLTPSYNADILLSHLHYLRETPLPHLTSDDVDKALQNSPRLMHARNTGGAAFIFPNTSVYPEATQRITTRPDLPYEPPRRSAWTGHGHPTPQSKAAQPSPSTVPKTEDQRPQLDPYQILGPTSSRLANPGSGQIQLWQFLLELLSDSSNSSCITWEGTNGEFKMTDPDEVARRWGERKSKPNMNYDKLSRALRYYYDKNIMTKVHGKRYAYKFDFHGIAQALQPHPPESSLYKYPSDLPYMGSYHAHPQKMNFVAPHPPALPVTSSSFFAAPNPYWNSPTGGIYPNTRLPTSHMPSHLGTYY
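His-tagged ERG Ets domain (1 uM in the protein solution; 300mM KCl, 50mM Tris-HCl, 1mM EDTA, 1mM DTT, pH 7.5) received compound, then a probe mix of 5 nM fluorescein-DNA and 100nM Texas-615-DNA. Fluorescence polarization was read for both dyes.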
Active calls of the source: *; i = inactive; ? = inconclusive; / = not tested or not shown; ! = a repeat was not active; [ ] = remark or other dose. Unless noted, calls come from the whole dose curve; as a rule, active = well fitted curve in the direction sought with a large enough effect; inconclusive = small, poorly fitted or top-dose-only effect, or another doubt; inactive = no such curve, though single readings can be large; an effect the other way counts as inactive or inconclusive. Potency is the fitted concentration of half-maximal effect.

SMILES	EPAC1 antagonist	EPAC2 antag	EPAC2 ag	RGS4 inh	EPAC1 ag	ERG Ets-DNA blk
O=C(N/N=C/c1ccc(OC(=O)c2ccccc2Cl)cc1)c1ccccn1	-1%	9%	1%	-21%	-20%	-11%
Cc1ccc(-n2c(=O)c3c(c4cc(C)ccc4n3C)n(CC(=O)Nc3cc(C)cc(C)c3)c2=O)cc1	/	/	/	3%	/	-7%
OCc1ccc(-c2nn(Cc3ccccc3)c3ccccc23)o1	-25%	-8%	13%	24µM*!	-1%	-8%
O=c1cc(CN2CCN(S(=O)(=O)c3cccc(Cl)c3)CC2)c2ccc(O)cc2o1	79µM*	-9%	-12%	-18%	-7%	1%
COc1ccc(S(=O)(=O)NCc2ccc3c(c2)cc(C)n3C)cc1	-4%	8%	22%	-9%	15%	35µM*
CN(C)CC/C=C1/c2ccccc2Sc2c(O)cc(Cl)cc21	-1%	35µM*	10%	-10%	1%	-8%
CSC1=NSC2=NC(=O)/C(=C\c3cccs3)C(=N)N12	4%	-4%	-4%	8%	-2%	/
CCc1n[nH]c(=S)n1/N=C/c1ccc(N(C)c2ccccc2)cc1	0%	-3%	14%	-31%	14%	5µM*
O=C(c1cccc(-n2cccc2)c1)N1CCN(S(=O)(=O)c2ccccc2)CC1	79µM*	-5%	7%	-34%	12%	-3%
CC1=C(C(=O)OC2CCCCCC2)C(c2ccc(Cl)cc2Cl)CC(=O)N1 (stereo not given)	/	/	/	3%	/	-3%
O=C1c2ccccc2NC(c2ccc(OCc3ccccc3)c(OCc3ccccc3)c2)N1Cc1ccco1 (stereo not given)	/	/	/	-4%	/	/
CC1CCN(S(=O)(=O)c2ccc3c(c2)N(CC(=O)NCc2ccccc2)C(=O)CO3)CC1	/	/	/	6%	/	-1%
CCOC(=O)C1CCCN(C(=O)c2nn(-c3ccc(C)cc3)c(=O)c3c2c2ccccc2n3C)C1 (stereo not given)	/	/	/	7%	/	0%
CC(=O)NC(c1ccco1)c1ccc2cccnc2c1O (stereo not given)	-11%	-3%	8%	13%	-2%	-3%
COc1cccc(CNc2ccc3nc(-c4ccc(N)cc4)c(OC)n3n2)c1	/	/	/	38µM*!	/	/
COc1cc(C)nc(N2CCCC(C(=O)Nc3cc(Cl)ccc3OC)C2)n1 (stereo not given)	2%	25µM*	-20%	1%	12%	5%
COc1cc2nc(N3CCN(c4cc(C)ccc4C)CC3)nc(N)c2cc1OC	-21%	-6%	26%	-4%	13%	2%
CCN1CCN(Cc2c(O)ccc3c2O/C(=C\C=C\c2ccccc2OC)C3=O)CC1	46%	89%	?	-53%	56µM*	0%
O=C(Nc1cccc(OCc2cc(=O)n3ccccc3n2)c1)c1ccccc1Br	/	/	/	0%	/	-11%
CSc1nc(N(C)CCO)c2sc3nc(-c4ccco4)c4c(c3c2n1)CCC4	45µM*	-14%	25%	?	-3%	0%
CCCCOc1ccc(CNC(=O)CN2CCSc3ccccc32)cc1	/	/	/	-13%	/	0%
c1ccc(NN(Cc2ccccn2)c2ccccc2)cc1	-14%	14µM*	18%	/	-1%	/
O=C(N[C@@H](Cc1ccccc1)C(=O)CCl)OCc1ccccc1	-27%	-2%	3%	3.4µM*	-16%	9%
CCOc1cc(CNCc2ccccc2)ccc1OCc1ccc(Cl)cc1	6%	-5%	9%	-3%[56.9 µM]	18%	-2%
CC1=Nc2ccccc2/C1=C\c1nc(-c2ccc(F)cc2)oc1O	26%	47%	?	-30%	89µM*	-3%
SMILES	EPAC1 antagonist	EPAC2 antag	EPAC2 ag	RGS4 inh	EPAC1 ag	ERG Ets-DNA blk
CS(=O)(=O)N1CCN(c2nc(-c3cccs3)nc3ccccc23)CC1	/	/	/	6%	/	/
CCCN1CNc2c(c(=O)[nH]c(=S)n2CCCc2ccccc2)C1	/	/	/	-3%	/	/
O=C(c1cccc(Cl)c1)n1nc(-c2cccnc2)nc1NCc1ccccc1	/	/	/	-2%	/	-1%
Cc1ccsc1C=Nc1ccc(O)cc1	35µM*	50µM*	10%	-42%	12%	-19%
Cc1cc2cc(CNC(=O)c3cccs3)ccc2n1C	-2%	-12%[57.1 µM]	1%	?	-4%	18µM*
O=C(NCc1cccs1)C1CCN(C(=O)N2CCOc3ccccc32)CC1	/	/	/	25%	/	1%
O=C1NC(=S)S/C1=C\c1ccc(SCc2ccccc2)o1	22µM*	?	14%	?	19%	33%
CCCC(=O)NC(c1ccc(C(C)C)cc1)c1ccc2cccnc2c1O (stereo not given)	-7%	0%	-4%	14%[56.9 µM]	9%	-8%
CCOC(=O)c1ccc(NC(=O)CC2Nc3cc(C)c(C)cc3NC2=O)cc1 (stereo not given)	/	/	/	-13%	/	1%
O=c1cc(-c2ccccc2)oc2cc(O)cc(O)c12	-6%	1%	10%	6%	-2%	-2%
COC(CNC(=O)c1ccc2c3c(onc13)-c1ccccc1C2=O)OC	?	?	50µM*	?	56µM*	16%
CCOc1ccc(NC(=O)Cn2cc(S(=O)(=O)NC)c(S(=O)(=O)NC)c2)cc1	/	/	/	0%	/	12%
CCOc1cc(CNc2ccc(O)cc2)ccc1OCc1ccc(Cl)cc1Cl	?	35µM*	7%	?	0%	?
COC1OC(c2ccccc2)=C(c2cnc(N)nc2)c2ccc(F)cc21 (stereo not given)	-5%	40µM*	10%	/	5%	/
CCN(CC)c1ccc2cc(C=O)c(=O)oc2c1	73%	18%	100µM*	3%	100µM*	-14%
O=S(=O)(O)c1ccc(O)c2cc(Nc3ccccc3)ccc12	10µM*	?	28%	?	19%	2%
COC(=O)c1cc(C(=O)c2ccc(Cl)cc2)n2c(=O)/c(=C\N(C)C)sc12	-5%	93%	100µM*	-5%	12%	-5%
COc1ccc(CCNC(=O)Cc2c(C)c3cc4c(C(C)(C)C)coc4c(C)c3oc2=O)cc1OC	/	/	/	22%	/	15%
CCOC(=O)N1CCC2(CC1)OC(=O)C(C)=C2C(=O)NCc1ccccc1OC	/	/	/	-15%	/	-2%
CCCCC/C=C\C/C=C\C/C=C\C/C=C\CCCCCC(=O)O	/	/	/	460%[56.9 µM]	/	/
Cn1cc(S(=O)(=O)N2CCCCC2)cc1C(=O)N1CCN(c2ccccc2F)CC1	/	/	/	1%	/	2%

Screening results (PubChem)
